# IDE cell activ: human IDE activators in live cells, primary screen, fluorescence polarization, HEK cells, FAbeta-B substrate; Insulin-degrading enzyme (Homo sapiens), P14735; activation, % at 5.96 µM; AID 493087, 2011; 0.073% of 340,000 active; FAbeta-B cleavage; 0% vehicle, 100% cell-free pure enzyme wells;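 active means activation above the mean of all tested compounds plus 3 SD, set per screening campaign, cut at about 17% in these data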
# ALR inh: inhibitors of human ALR sulfhydryl oxidase, primary screen, biochemical, H2O2 detection, HRP-luminol luminescence, single point; FAD-linked sulfhydryl oxidase ALR (Homo sapiens), P55789; purified ALR, DTT oxidation; inhibition, % (no concentration beside the values); 3.8% of 290,000 active; AID 485317, 2010;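 active means mean replicate inhibition above about 79%, with every replicate also reaching it, limit read from the data; inconclusive means only one of the two criteria met; inactive means mean below limit and not every replicate reaching it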
# Target sequence (P55789 whole entry, looked up): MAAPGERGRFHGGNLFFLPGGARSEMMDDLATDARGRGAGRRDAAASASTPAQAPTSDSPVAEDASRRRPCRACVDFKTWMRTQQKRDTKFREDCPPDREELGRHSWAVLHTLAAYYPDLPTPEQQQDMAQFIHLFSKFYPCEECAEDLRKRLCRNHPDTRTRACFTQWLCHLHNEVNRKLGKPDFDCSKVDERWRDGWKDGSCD
# PolyA inh: polyadenylation inhibitors in yeast reporter cells, primary screen, luminescence, S. cerevisiae. S. cerevisiae SKY197-pL101 polyadenylation reporter, beta-gal luminescence; efflux-impaired pdr1/pdr3 knockout yeast; score 100 = 6 SD above DMSO. activity score, % at 12 µM. 0.02% of 300,000 active;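 active means lowest replicate activity score at least 50, where 100 means six control SD above control mean; inconclusive means lowest score under 50 but half or more replicates reach 50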;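 further: yeast exposed to compound for 9 h at 30 °C; higher score means more reporter readthrough which indicates perturbed polyadenylation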
# M18AAP inhibitor: PfM18AAP inhibitors, malaria aminopeptidase, primary screen, biochemical, QFRET, recombinant enzyme; M18 aspartyl aminopeptidase (Plasmodium falciparum 3D7); H-Glu-NHMec fluorogenic cleavage; inhibition, % at 7.35 µM; 1.2% of 290,000 active;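 active means inhibition above the campaign mean inhibition over all tested compounds plus 3 SD, cut at about 28% in these data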;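 further: 0% = plate median of test compound wells and 100% = 2 mM ZnCl2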
# IDE cell inh: human IDE inhibitors in live cells, primary screen, fluorescence polarization, HEK cells, FAbetaB substrate; Insulin-degrading enzyme (Homo sapiens), P14735; FAbetaB cleavage; inhibition, % at 5.59 µM; 0.41% of 320,000 active;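 active means percent inhibition above the average of all tested compounds plus 3 SD, set per screening campaign, cut at about 16% in these data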;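 further: IDE supplied by intact live HEK cells; FP after avidin binding of uncleaved biotin substrate so inhibition keeps polarization high; 0% = DMSO wells and 100% = 60 µM reference IDE inhibitor Ii1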
# CaV13 ICDI inh: Disruptors of the CACNA1D IQ motif to Ca2+-dependent inactivation inhibitor domain association, primary screening, Förster resonance energy transfer in intact living …. HEK cells, CFP/YFP FRET ICDI-IQ, plate reader, 10 min; percent FRET-ratio fall versus neutral wells. inhibition, % at 12.3 µM. 0.098% of 340,000 active. AID 743397;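 active means mean replicate inhibition of at least 30% and at least 1% of replicates passing that level; inconclusive means only one of the two criteria is met; inactive means neither criterion is met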;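 further: 0% = median of the neutral control wells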
# * marks the source's active call; other numbers are inactive results; u = inconclusive; x = not tested or not shown. Only some compounds are listed: those with a hit (about 4.1% of all), similar ones and a draw of the others.
SMILES,IDE cell activ,ALR inh,PolyA inh,M18AAP inhibitor,IDE cell inh,CaV13 ICDI inh
Cc1c(NC(=O)c2c(N)sc3c2CCCC3)c(=O)n(-c2ccccc2)n1C,-2,-7,-7,22,2,6
O=C(Nc1ccccc1N1CCCC1)c1cccnc1,1,98*,-4,-7,7,-6
Nc1c(C(=O)N2CCOCC2)sc2nc3c(cc12)CCCC3,-2,x,-1,31*,-1,-3
Cc1ccc(SCc2noc(C(=O)NC(C)C)c2C(=O)O)cc1C,3,96*,-5,0,-3,-14
CCOC(=O)c1c(CSc2ccccc2)oc2cc(Br)c(O)c(CN(C)C)c12,-3,82*,-13,1,9,-5
O=C(NCCNC(=O)c1ccccc1)c1ccccc1,1,-6,-12,-8,-2,0
COc1ccccc1Nc1nc(C)cs1,1,99*,11,1,5,-5
COc1cc(/C=N/NC(=S)N/N=C/c2cc(OC)c(OC)c(OC)c2)cc(OC)c1OC,0,88*,12,10,6,-17
Cc1csc(NC(=O)CSCC(=O)Nc2ccccc2)n1,2,92*,5,4,-3,-2
Cc1ccc(-c2nnc(Sc3nc4ccccc4o3)c3ccccc23)cc1,-3,3,-8,-12,-3,-1
O=C(NCc1ccco1)c1ccc2c(c1)N(Cc1ccccc1)C(=O)CS2=O (stereo unspecified),4,-4,5,26,0,-10
Cc1ccc(C(C)C)cc1OCC(=O)N1CCN(C(=O)c2ccco2)CC1,-3,3,-12,x,-10,-1
Cc1cc(N2CCOCC2)nc(-c2ccc([N+](=O)[O-])cc2)n1,1,100*,-11,-3,9,-4
Cc1nn(C)c(C)c1S(=O)(=O)N1CCC(CO)(CC2CCCCO2)CC1 (stereo unspecified),2,-5,11,-12,1,-6
Cc1ccc(S(=O)(=O)N2CCOCC2)cc1C(=O)Nc1ccncc1,2,7,x,x,-5,-7
CN(C)c1ccc(/C=c2\sc3n(c2=O)CCCN=3)cc1,-5,99*,-1,5,12,-4
CCOC(=O)C1CCN(Cc2cnc(Oc3ccc(N)cc3)s2)CC1,2,98*,0,-3,8,-3
CCOCCc1nn2c(=O)cc(CSCC(=O)Nc3ccc(OC)cc3)nc2s1,-2,-3,-4,-17,0,-14
COCCOC(=O)CSc1ncccc1-c1nc2cc(C)c(C)cc2[nH]1,7,98*,4,1,4,-6
Cc1c2c(nc3ccccc13)CC(C)(C)CC2=O,-1,94*,0,-2,3,-2
CCN1CCCc2cc(CN(CCN3CCOCC3)C(=S)Nc3cccc(C)c3)ccc21,7,95*,0,15,2,-5
Cn1c(=O)c(C(=O)CCl)c(N)n(Cc2ccccc2)c1=O,-1,22,20,0,5,-12
COc1cc(/C=N/n2cnn(Cc3ccccc3Cl)c2=S)cc(OC)c1OC,x,-3,-10,18,-1,-4
Cc1n[nH]c(=S)n1-c1ccc(Cl)cc1,1,89*,19,22,-1,-9
CCN(CC)C(=O)CSc1nc2ccc(NC(=O)CSc3nnc(N)s3)cc2s1,8,-10,-1,0,0,x
SMILES,IDE cell activ,ALR inh,PolyA inh,M18AAP inhibitor,IDE cell inh,CaV13 ICDI inh
O=C1CSC(=S)N1/N=C/C=C/c1ccccc1,-1,5,19,54*,4,x
CCOc1ccc(-c2nc(CSCC(=O)N3CCN(C(=O)c4ccco4)CC3)c(C)o2)cc1,-1,99*,19,-12,2,-2
Cc1nn(Cc2ccc(Cl)cc2Cl)c(C)c1NC(=O)CCl,2,90*,26,2,-2,-3
CC1=NNC(=O)/C1=C\c1cn(-c2ccccc2)nc1-c1cccs1,-4,-1,-43,45*,8,-7
COc1cc(/C=C2/NC(=O)N(Cc3ccccc3F)C2=O)cc(OC)c1O,-17,99*,3,19,10,-66
COc1cc2ncnc(NCc3ccccc3F)c2cc1OC,-6,0,5,-9,2,-7
CCn1c(=O)cc(SCC(=O)NCCCN2CCC(C)CC2)c2ccccc21,5,-5,12,8,1,-8
CC(C)C(=O)N1CCN(c2nc(-c3ccc(Cl)cc3)cs2)CC1,-8,-5,-17,2,4,-5
O=C(CSCCO)Nc1cccc2ccccc12,3,-10,16,-2,-3,-9
Cc1ccc(S(=O)(=O)CCC(=O)N2CCN(c3ccc(Cl)cc3)CC2)cc1,-3,42,-15,-3,8,-7
c1ccc(CNc2ccc(N3CCOCC3)cc2)cc1,5,99*,x,x,-3,-5
CC1(C)Cc2c(c(-c3ccccc3)nc3[nH][nH]c(=O)c23)CO1,-1,99*,-5,6,11,-1
CCOc1cc(CNCC(C)C)c(Cl)cc1OCC(=O)Nc1ccccc1,2,19,-1,5,4,-4
CSC(=O)CC(=O)NC(=O)c1ccccc1,-4,97*,20,7,6,-4
O=[N+]([O-])c1ccccc1S(=O)(=O)NC1CCCCCCC1,0,-8,16,0,4,-2
Cc1cc(O)ccc1Nc1nc(-c2cccnc2)cs1,4,72,-1,19,x,-5
CC(C)Cn1c(-c2ccc(F)cc2)n[nH]c1=S,-7,57,-6,12,0,-5
N#Cc1cccc(N=c2ssnc2Cl)c1,x,x,-19,29*,x,-5
Fc1ccc(-n2[nH]nnc2=S)cc1N1CCCC1,-1,82*,-8,-13,1,-8
O=C(Nc1ccc(Nc2ccccc2)cc1)c1ccccc1,x,90*,-19,x,-3,7
CCC(C)C(NC(=O)OCc1ccccc1)C(=O)NCC(c1ccccc1)N(C)C (stereo unspecified),-4,0,12,-6,-4,-2
COc1ccc(-n2c(Cc3cccn3C)nnc2SCC(=O)Nc2cccc(C)c2C)cc1,4,89*,-7,1,0,-3
